Source: PubChem BioAssay (Tox21)
Results filed as inconclusive are left out. The source made the active and inactive calls. Unless noted, calls follow the shape of the dose curve; as a rule, active = well fitted curve in the direction sought with a large enough effect in the repeat runs; inconclusive = weak or mixed curves; inactive = no such curve, though single readings can be large; an effect the other way counts as inactive or inconclusive.

Columns and labels:
[1] = qHTS assay to test for compound auto fluorescence at 535 nm (green) in HEK293 cells (AID 720680); conditions: green autofluorescence 485/535 nm; series mostly up to 91.3 µM
[2] = qHTS assay to test for compound auto fluorescence at 535 nm (green) in HEK293 cell free culture (AID 720682); conditions: cell-free medium, green autofluorescence 485/535 nm, hits give high values; series mostly up to 91.3 µM
Procedure, shortened: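 Intrinsic compound fluorescence is measured in culture medium containing 10% FBS, with excitation at 485 nm and detection at 535 nm, referenced to fluorescein.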

[3] = qHTS assay to test for compound auto fluorescence at 590 nm (red) in HEK293 cell free culture (AID 720683); conditions: cell-free medium autofluorescence, Ex540/Em590 red; series mostly up to 91.3 µM
Procedure, shortened: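 Cell-free wells of DMEM with 10% FBS received compound, and intrinsic fluorescence was read at excitation/emission 540/590 nm. Values expressed as equivalence to Rose Bengal sodium.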

[4] = qHTS assay to test for compound auto fluorescence at 590 nm (red) in HepG2 cell free culture (AID 720684); conditions: cell-free medium autofluorescence, red 540/590 nm; series mostly up to 91.3 µM
Procedure, shortened: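 Compounds are added to culture medium (MEM, 10% FBS) lacking cells, then fluorescence is read at excitation 540 nm, emission 590 nm, with Rose Bengal sodium as the equivalency standard.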

[5] = qHTS assay to test for compound auto fluorescence at 460 nm (blue) in HepG2 cell free culture (AID 720685); conditions: Cell-free culture medium, blue autofluorescence 405/460 nm; series mostly up to 91.3 µM
Procedure, shortened: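 Compound (23 nL) or DMSO pinned into cell-free MEM with 10% FBS; blue fluorescence read at 405/460 nm excitation/emission, expressed as auto-fluorescence equivalency to triamterene.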

[6] = qHTS assay to test for compound auto fluorescence at 535 nm (green) in HepG2 cell free culture (AID 720686); conditions: Cell-free medium, green autofluorescence 485/535 nm; series mostly up to 91.3 µM
[7] = qHTS assay to identify small molecule antagonists of the glucocorticoid receptor (GR) signaling pathway - cell viability counter screen (AID 720693); conditions: GR-bla HeLa viability, CellTiter-Glo luminescence, 18 h, with 5 nM dexamethasone present; series mostly up to 58.5 µM; also: nearly all actives have a fitted effect of over 55% in size
[8] = qHTS assay for identifying genotoxic compounds that show differential cytotoxicity against isogenic chicken DT40 cell lines with known DNA damage response pathways - wild type cell line (AID 743012); conditions: DT40 wild type chicken cells viability, CellTiter-Glo, 40 h; series mostly up to 68.4 µM; also: nearly all actives have a fitted effect of over 60% in size; also: potency is read from the fitted curve at half-maximal effect
Procedure, shortened: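 First, wild type DT40 cells were plated at 300 per well and equilibrated about 0.5 h at 37 C/5% CO2. Next, compounds in DMSO were added and exposure lasted 40 h. Finally, CellTiter-Glo was added for 30 min at room temperature and luminescence recorded.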

[9] = qHTS assay for identifying genotoxic compounds that show differential cytotoxicity against isogenic chicken DT40 cell lines with known DNA damage response pathways - Rev3 mutant cell line (AID 743014); conditions: chicken DT40 Rev3-/- viability, CellTiter-Glo, 40 h; series mostly up to 68.4 µM; also: nearly all actives have a fitted effect of over 55% in size; also: potency is read from the fitted curve at half-maximal effect
[10] = qHTS assay for identifying genotoxic compounds that show differential cytotoxicity against isogenic chicken DT40 cell lines with known DNA damage response pathways - Rad54/Ku70 mutant cell line (AID 743015); conditions: DT40 Rad54/Ku70 mutant viability, CellTiter-Glo, 40 h; series mostly up to 66.8 µM; also: nearly all actives have a fitted effect of over 60% in size; also: potency is read from the fitted curve at half-maximal effect
[11] = qHTS assay to identify small molecule antagonists of the androgen receptor (AR) signaling pathway - cell viability counter screen (AID 743033; also: nearly all actives have a fitted effect of over 45% in size); conditions: AR-bla HEK293 viability, CellTiter-Glo luminescence, 16 h; series mostly up to 58.5 µM
[12] = qHTS assay to identify small molecule antagonists of the androgen receptor (AR) signaling pathway using the MDA cell line - cell viability counter screen (AID 743041; also: nearly all actives have a fitted effect of over 45% in size); conditions: MDA-kb2 viability, CellTiter-Fluor, 16 h, cells co-treated with R1881 androgen agonist; series mostly up to 70.3 µM
Procedure, shortened: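 Same-well cytotoxicity was assessed by CellTiter-Fluor in MDA-kb2 AR-luc cells after 16 h of compound treatment under R1881 agonism.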

[13] = qHTS assay to test for compound auto fluorescence at 460 nm (blue) in HepG2 cells (AID 720687); conditions: autofluorescence 405/460 nm, 1 h; series mostly up to 91.3 µM
Procedure, shortened: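 HepG2 cells in MEM with 10% FBS, attached overnight at 37 C, were exposed to compound or DMSO for 1 hr at 37 C, 5% CO2. Blue fluorescence was read at 405/460 nm, with triamterene as reference fluorophore.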

[14] = target: Glucocorticoid receptor (Homo sapiens) (UniProt P04150); experiment: qHTS assay to identify small molecule agonists of the glucocorticoid receptor (GR) signaling pathway (AID 720691; active = well fitted activation curve with a large enough effect in the signal ratio in the repeat runs, not every such curve was filed as active; the % refers to the signal ratio); conditions: GR-bla HeLa, beta-lactamase reporter ratio, 18 h; series mostly up to 62.4 µM
Glucocorticoid receptor (Homo sapiens), sequence (P04150 whole entry, looked up): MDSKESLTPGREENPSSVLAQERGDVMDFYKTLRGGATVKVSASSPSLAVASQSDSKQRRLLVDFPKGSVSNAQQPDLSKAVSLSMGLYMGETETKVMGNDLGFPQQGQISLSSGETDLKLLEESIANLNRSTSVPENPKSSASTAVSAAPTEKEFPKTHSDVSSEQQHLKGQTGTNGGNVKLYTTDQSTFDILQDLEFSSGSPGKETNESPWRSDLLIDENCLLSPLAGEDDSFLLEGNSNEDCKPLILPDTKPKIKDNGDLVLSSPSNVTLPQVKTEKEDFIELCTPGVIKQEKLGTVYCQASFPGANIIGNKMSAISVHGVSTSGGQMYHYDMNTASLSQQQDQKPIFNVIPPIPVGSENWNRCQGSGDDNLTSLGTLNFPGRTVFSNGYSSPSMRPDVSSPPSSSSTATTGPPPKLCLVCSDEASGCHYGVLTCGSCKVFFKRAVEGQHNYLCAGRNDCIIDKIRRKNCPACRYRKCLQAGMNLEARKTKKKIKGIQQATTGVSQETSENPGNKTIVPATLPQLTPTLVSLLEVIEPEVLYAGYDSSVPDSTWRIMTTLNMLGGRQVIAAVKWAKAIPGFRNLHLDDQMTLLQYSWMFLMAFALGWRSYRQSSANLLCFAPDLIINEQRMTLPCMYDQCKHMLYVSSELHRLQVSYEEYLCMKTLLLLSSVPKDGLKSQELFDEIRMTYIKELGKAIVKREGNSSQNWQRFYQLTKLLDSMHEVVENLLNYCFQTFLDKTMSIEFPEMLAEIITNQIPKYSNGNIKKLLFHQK
Procedure, shortened: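 qHTS in GR-bla HeLa cells: 4 h settling at 37 C/5% CO2, 18 h compound incubation at 37 C, 2 h LiveBLAzer B/G FRET substrate at room temperature, fluorescence intensity measured.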

[15] = target: Glucocorticoid receptor (Homo sapiens) (UniProt P04150); experiment: qHTS assay to identify small molecule antagonists of the glucocorticoid receptor (GR) signaling pathway (AID 720692; active = well fitted inhibition curve with a large enough effect in the signal ratio in the repeat runs, not every such curve was filed as active; the % refers to the signal ratio); conditions: GR-bla HeLa, beta-lactamase FRET ratio, dexamethasone-stimulated, 18 h; series mostly up to 58.5 µM
Procedure, shortened: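 Inhibition of glucocorticoid signalling is measured in HeLa cells with a GRE-controlled beta-lactamase reporter; cells are co-treated with compound and 5 nM dexamethasone (final) for 18 h before FRET substrate readout.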

[16] = target: Androgen receptor (Homo sapiens) (UniProt P10275); experiment: qHTS assay to identify small molecule antagonists of the androgen receptor (AR) signaling pathway (AID 743035; active = well fitted inhibition curve with a large enough effect in the signal ratio in the repeat runs, not every such curve was filed as active; the % refers to the signal ratio); conditions: HEK293 AR-UAS-bla, R1881-stimulated, beta-lactamase FRET, 16 h; series mostly up to 58.5 µM
Androgen receptor (Homo sapiens), sequence (P10275 whole entry, looked up): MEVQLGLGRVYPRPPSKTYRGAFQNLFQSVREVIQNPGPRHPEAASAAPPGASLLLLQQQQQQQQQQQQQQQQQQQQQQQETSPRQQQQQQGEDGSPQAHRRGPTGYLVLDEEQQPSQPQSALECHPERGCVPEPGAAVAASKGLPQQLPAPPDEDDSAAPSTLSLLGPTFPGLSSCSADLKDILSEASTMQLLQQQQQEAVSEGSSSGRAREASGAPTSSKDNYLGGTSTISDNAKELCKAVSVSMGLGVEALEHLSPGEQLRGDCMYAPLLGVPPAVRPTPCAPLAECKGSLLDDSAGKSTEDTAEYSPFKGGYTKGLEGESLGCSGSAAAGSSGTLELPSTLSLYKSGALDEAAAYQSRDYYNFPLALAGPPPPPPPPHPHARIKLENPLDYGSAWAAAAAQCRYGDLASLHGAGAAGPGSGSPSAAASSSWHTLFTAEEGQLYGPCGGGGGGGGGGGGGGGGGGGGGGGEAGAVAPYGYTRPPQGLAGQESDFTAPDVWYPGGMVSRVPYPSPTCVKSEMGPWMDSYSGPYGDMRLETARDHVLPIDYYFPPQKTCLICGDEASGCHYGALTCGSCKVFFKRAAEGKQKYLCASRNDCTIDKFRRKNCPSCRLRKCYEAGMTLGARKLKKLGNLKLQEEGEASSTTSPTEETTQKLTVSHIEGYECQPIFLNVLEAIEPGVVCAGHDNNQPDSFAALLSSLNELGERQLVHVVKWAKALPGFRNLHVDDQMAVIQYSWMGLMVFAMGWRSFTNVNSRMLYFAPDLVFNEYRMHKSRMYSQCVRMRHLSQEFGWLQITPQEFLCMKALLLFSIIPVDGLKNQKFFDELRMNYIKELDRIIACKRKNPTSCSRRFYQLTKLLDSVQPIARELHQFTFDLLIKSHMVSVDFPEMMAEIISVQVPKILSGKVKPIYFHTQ
Procedure, shortened: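 Beta-lactamase FRET read (2 h RT incubation with LiveBLAzer B/G) following 16 h of compound plus R1881 treatment of AR-UAS-bla HEK293 cells, which had been pre-incubated 4 h at 37C.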

[17] = target: Androgen receptor (Homo sapiens) (UniProt P10275); experiment: qHTS assay to identify small molecule agonists of the androgen receptor (AR) signaling pathway (AID 743036; active = well fitted activation curve with a large enough effect in the signal ratio in the repeat runs, with a control signal flat, not every such curve was filed as active; the % refers to the signal ratio); conditions: HEK293 AR-UAS-bla GripTite, beta-lactamase FRET ratio, 16 h; series mostly up to 62.4 µM
Procedure, shortened: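 Agonist activity was scored by beta-lactamase reporter fluorescence in stably transfected HEK293 cells exposed to compounds for 16 h at 37C and 5% CO2. Substrate loading took 2 h at room temperature.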

[18] = target: Androgen receptor (Homo sapiens) (UniProt P10275); experiment: qHTS assay to identify small molecule agonists of the androgen receptor (AR) signaling pathway using the MDA cell line (AID 743040; also: nearly all actives have a fitted effect of over 20% in size); conditions: MDA-kb2 AR-luc cells, MMTV luciferase, 16 h; series mostly up to 70.3 µM
Procedure, shortened: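 Human breast carcinoma MDA-kb2 reporter cells (MMTV-luc, AR/GR elements) were treated for 16 h at 37C in 0% CO2 following a 5 h settling period. Signal was quantified by ONE-Glo luminescence.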

[19] = target: Androgen receptor (Homo sapiens) (UniProt P10275); experiment: qHTS assay to identify small molecule antagonists of the androgen receptor (AR) signaling pathway using the MDA cell line (AID 743042; also: nearly all actives have a fitted effect of over 55% in size); conditions: MDA-kb2 AR-luc, MMTV luciferase, R1881 antagonist, 16 h; series mostly up to 70.3 µM
Procedure, shortened: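 MDA-kb2 breast carcinoma cells carrying MMTV-luciferase (AR/GR responsive) were co-treated with compounds and the agonist R1881 for 16 h at 37C. Inhibition read as ONE-Glo luminescence; CellTiter-Fluor fluorescence measured in parallel for cytotoxicity.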

Measured: Potency

C[C@H]1[C@@H](c2ccccc2)NC(=O)N1C
inactive: [1] | [2] | [3] | [4] | [5] | [6] | [7] | [8] | [9] | [10] | [11] | [12]

CSc1cnccn1
inactive: [1] | [2] | [3] | [4] | [5] | [6] | [13] | [7] | [8] | [9] | [10] | [11] | [12]

CC(C)OC(=O)OCOP(=O)(CO[C@H](C)Cn1cnc2c(N)ncnc21)OCOC(=O)OC(C)C
inactive: [1] | [3] | [4] | [5] | [6] | [7] | [8] | [9] | [10] | [11] | [12]

CN1C[C@@H]2C[C@H]1CN2c1cc2c(cc1F)c(=O)c(C(=O)O)cn2C1CC1
inactive: [1] | [2] | [3] | [4] | [5] | [6] | [13] | [14] | [15] | [7] | [11] | [12]
active: [8] 7.5 µM | [10] 11.9 µM

c1ccc(B(c2ccccc2)c2ccccc2)cc1
inactive: [1] | [2] | [3] | [4] | [5] | [6] | [14] | [7] | [8] | [9] | [10] | [11] | [12]

C=CCSSCCC
inactive: [1] | [3] | [4] | [5] | [6] | [14] | [15] | [7] | [9] | [10] | [11] | [12]

C/C=C(\C)C(C)=O
inactive: [1] | [3] | [4] | [5] | [6] | [13] | [14] | [15] | [7] | [8] | [10] | [11] | [16] | [17] | [18] | [12] | [19]

O=C=NCC1CCCC(CN=C=O)C1 (configuration not stated)
inactive: [1] | [3] | [4] | [5] | [6] | [7] | [8] | [9] | [10] | [11] | [12]

c1ccc2cnccc2c1
active: [9] 30.6 µM | [10] 54.5 µM
inactive: [1] | [2] | [3] | [4] | [5] | [13] | [14] | [15] | [7] | [11] | [12]

CCO
inactive: [1] | [2] | [3] | [4] | [5] | [6] | [13] | [14] | [7] | [8] | [9] | [10] | [11] | [16] | [18] | [12] | [19]

ONc1ccccc1
inactive: [1] | [2] | [3] | [4] | [5] | [6] | [13] | [14] | [15] | [10] | [11] | [12]

c1ccc(-c2nn[nH]n2)cc1
inactive: [1] | [2] | [3] | [4] | [5] | [6] | [14] | [7] | [10] | [11] | [12]

CC1=C(C(=O)O)N2C(=O)[C@@H](NC(=O)[C@H](N)c3ccccc3)[C@H]2SC1
inactive: [1] | [3] | [4] | [5] | [6] | [13] | [14] | [15] | [7] | [8] | [9] | [10] | [11] | [12]

CCC/C=C(\C=O)CC
inactive: [1] | [2] | [3] | [4] | [5] | [13] | [14] | [7] | [8] | [9] | [10] | [11] | [12]

C=CC(=O)OCC1CCCO1 (configuration not stated)
inactive: [1] | [2] | [3] | [4] | [5] | [6] | [13] | [7] | [8] | [10] | [11] | [12]

C=CC(=O)CCCCC
inactive: [1] | [2] | [3] | [4] | [5] | [6] | [13] | [7] | [8] | [9] | [10] | [11] | [12]

Cc1ccc(N)cc1S(=O)(=O)O
inactive: [1] | [2] | [3] | [4] | [5] | [14] | [15] | [7] | [8] | [9] | [11] | [12]

CC12CCC(C1)C(C)(C)C2O (configuration not stated)
inactive: [1] | [2] | [3] | [4] | [5] | [6] | [7] | [8] | [9] | [10] | [11] | [12]

O=NN(CCCl)C(=O)NC1CCCCC1
inactive: [1] | [2] | [3] | [4] | [5] | [6] | [13] | [7] | [8] | [9] | [10] | [11] | [12]

COc1cc2c(cc1OC)C(=O)C(CC1CCN(Cc3ccccc3)CC1)C2 (configuration not stated)
inactive: [1] | [2] | [3] | [4] | [5] | [6] | [13] | [7] | [11] | [17] | [18] | [12] | [19]

C[C@]12CCC(=O)C=C1CC[C@H]1[C@@H]3CC[C@](O)(C(=O)CO)[C@@]3(C)C[C@H](O)[C@@]12F
inactive: [1] | [2] | [3] | [4] | [5] | [6] | [13] | [7] | [11] | [12]
active: [8] 23.7 µM | [9] 11.9 µM | [10] 21.1 µM

Cc1c(Cl)cccc1Cl
inactive: [1] | [2] | [3] | [4] | [5] | [6] | [14] | [15] | [7] | [8] | [10] | [11] | [12]

COC(C)(OC)OC
inactive: [1] | [2] | [3] | [4] | [5] | [13] | [14] | [15] | [7] | [8] | [10] | [11] | [16] | [17] | [18] | [12] | [19]

CC(=O)C1C(=O)C=C(C)OC1=O (configuration not stated)
inactive: [1] | [2] | [3] | [4] | [5] | [13] | [14] | [15] | [7] | [8] | [10] | [11] | [12]

CC(C)[C@H]1CC[C@H](C)C[C@@H]1O
inactive: [1] | [3] | [4] | [5] | [6] | [13] | [7] | [8] | [9] | [10] | [11] | [16] | [17] | [18] | [12] | [19]

O=C[O][Al]([O]C=O)[O]C=O
inactive: [1] | [2] | [3] | [4] | [5] | [6] | [13] | [14] | [15] | [7] | [11] | [12]
